# Measured values published in PubChem BioAssay (Tox21).
# Where “and” joins values, the source holds several entries; their conditions need not be identical. Equal entries are not always repeated. Inconclusive results are not listed. Entries that show only a call come without a potency. A structure can be active in one record and inactive in another. Calls of active or inactive are those of the source. Unless noted, the call rests on the fitted dose curve; in most records, active means well fitted curve in the direction sought with a large enough effect in the repeat runs; inconclusive means weak or mixed curves; inactive means no such curve, though single readings can be large; an effect the other way counts as inactive or inconclusive.
# Key:
# [1] = target: Thyrotropin receptor (Homo sapiens) (UniProt P16473); assay: qHTS assay to identify small molecule agonists of the thyroid stimulating hormone receptor (TSHR) signaling pathway (AID 1224843; calls by dose curve; further: nearly all actives have a fitted effect of over 45% in size); conditions: TSHR-HEK293 cells, cAMP HTRF, agonist mode, 30 min; series mostly up to 92.4 µM
# Sequence of Thyrotropin receptor (Homo sapiens) (P16473 whole entry, looked up): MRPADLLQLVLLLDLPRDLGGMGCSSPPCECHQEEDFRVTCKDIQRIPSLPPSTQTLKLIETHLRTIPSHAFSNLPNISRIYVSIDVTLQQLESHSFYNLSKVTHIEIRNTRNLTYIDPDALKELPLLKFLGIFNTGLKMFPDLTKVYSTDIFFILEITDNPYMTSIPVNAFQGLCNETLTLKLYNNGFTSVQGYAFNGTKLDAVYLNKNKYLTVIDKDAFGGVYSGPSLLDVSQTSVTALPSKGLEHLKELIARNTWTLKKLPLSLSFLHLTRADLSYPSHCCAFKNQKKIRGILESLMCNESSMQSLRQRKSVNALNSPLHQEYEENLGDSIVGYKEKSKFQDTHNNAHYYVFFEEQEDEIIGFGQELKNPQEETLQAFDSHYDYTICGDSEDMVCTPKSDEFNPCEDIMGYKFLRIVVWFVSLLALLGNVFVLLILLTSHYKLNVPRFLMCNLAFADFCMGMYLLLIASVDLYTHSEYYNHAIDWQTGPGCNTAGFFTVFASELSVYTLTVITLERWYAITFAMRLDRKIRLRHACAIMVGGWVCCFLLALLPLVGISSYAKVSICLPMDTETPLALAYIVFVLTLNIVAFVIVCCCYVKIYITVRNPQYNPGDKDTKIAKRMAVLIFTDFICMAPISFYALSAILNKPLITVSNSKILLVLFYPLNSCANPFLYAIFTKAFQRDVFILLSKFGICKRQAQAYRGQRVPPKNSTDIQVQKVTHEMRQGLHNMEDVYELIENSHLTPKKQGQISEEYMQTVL
# Procedure, shortened: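 TSHR-expressing HEK293 cells (800 per well) were exposed to compounds for 30 min at room temperature. cAMP was then detected by HTRF competition with cAMP-d2 and anti-cAMP cryptate, read after 1 h at room temperature. Fifteen concentrations, triplicate.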
# [2] = qHTS assay to identify small molecule agonists of the hypoxia (HIF-1) signaling pathway - cell viability counter screen (AID 1224844; calls by dose curve; further: nearly all actives have a fitted effect of over 50% in size; further: potency means the concentration at half of the fitted maximal effect); conditions: HRE-bla ME-180 viability, CellTiter-Glo luminescence, 17 h; series mostly up to 76.8 µM
# Procedure, shortened: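 Tox21 10K compounds were added to HRE-bla ME-180 cells (0.5% dialyzed FBS) and incubated 17 hrs at 37C; ATP-based CellTiter-Glo luminescence then reported cell viability in the same wells.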
# [3] = qHTS assay to identify small molecule agonists of H2AX (AID 1224845; active means well fitted activation curve with a large enough effect in the signal ratio in the repeat runs, not every such curve was filed as active; the % refers to the signal ratio; further: potency means the concentration at half of the fitted maximal effect); conditions: CHO-K1 phospho-H2AX Ser139 HTRF, 3 h; series mostly up to 154 µM
# Procedure, shortened: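 Wild-type CHO-K1 cells plated overnight, then exposed 3 hr at 37C to compounds at 15 concentrations (0.76% DMSO). Lysed, then HTRF anti-pH2AX(S139)-cryptate/anti-H2AX-d2 detection after 24 hr at room temperature; emissions 665 and 620 nm.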
# [4] = qHTS assay to identify small molecule agonists of the hypoxia (HIF-1) signaling pathway (AID 1224846; active means well fitted activation curve with a large enough effect in the signal ratio in the repeat runs, not every such curve was filed as active; the % refers to the signal ratio); conditions: HRE-bla ME-180 cells, beta-lactamase ratio, 17 h; series mostly up to 76.8 µM
# Procedure, shortened: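 Steps: seed ME-180 HRE-bla cells (2,000/well, 0.5% dialyzed FBS); incubate 5 hrs at 37C; pin-transfer compounds or DMSO; incubate 17 hrs; add LiveBLAzer B/G substrate CCF4-AM; measure reporter activation by FRET.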
# [5] = qHTS assay to identify small molecule agonists of H2AX - cell viability counter screen (AID 1224847; calls by dose curve; further: top concentration of the series differs between compounds; nearly all actives have a fitted effect of over 30% in size); conditions: CHO-K1 viability, CellTiter-Glo luminescence, 3 h; series mostly up to 154 µM
# Procedure, shortened: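 For this counter screen, overnight-attached CHO-K1 cells received test compounds (15 concentrations, 0.76% DMSO final); 3 hr later at 37C, CellTiter-Glo reagent was added and luminescence recorded after 30 min at room temperature.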
# [6] = qHTS assay to identify small molecule antagonists of the estrogen related receptor (ERR) signaling pathway from Tox21 library (AID 1224848); conditions: ERR reporter cell line, luciferase antagonist mode, 18 h; series mostly up to 92.4 µM; further: nearly all actives have a fitted effect of over 50% in size
# Procedure, shortened: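 Cells: ERR line, 2,000/well; 6 h preincubation 37 C/5% CO2. Cpd in DMSO via pin tool; 18 h, 37 C. ONE-Glo, 30 min RT, luminescence.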
# [7] = qHTS RealTime-Glo MT Cell Viability Assay in HepG2 cells - 24 hour (AID 1224867); conditions: RealTime-Glo luminescence; series mostly up to 76.8 µM; further: nearly all actives have a fitted effect of over 50% in size
# Procedure, shortened: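 Cell number in HepG2 cultures estimated from NanoLuc luminescence generated by metabolic reduction of a prosubstrate by living cells. The homogeneous, nonlytic format allowed repeated reads at 0, 8, 16, 24, 32 and 40 h of compound exposure.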
# [8] = qHTS RealTime-Glo MT Cell Viability Assay in HEK293 cells - 32 hour (AID 1224868); conditions: RealTime-Glo luminescence; series mostly up to 76.8 µM; further: nearly all actives have a fitted effect of over 50% in size; further: potency means the concentration at half of the fitted maximal effect
# Procedure, shortened: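 Homogeneous bioluminescent viability format in HEK293 cells (600 cells/well). Following 5 h at 37 C/5% CO2, 23 nL compound was pintooled; the signal was measured repeatedly during 40 h incubation.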
# [9] = A CellTox Green Cytotoxicity Assay to monitor cytotoxicity in HEK293 cells - 0 hour (AID 1224869); conditions: CellTox Green fluorescence; series mostly up to 76.8 µM; further: nearly all actives have a fitted effect of over 50% in size
# Procedure, shortened: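 Cytotoxicity was tracked continuously in HEK293 cells by a DNA-binding dye excluded from viable cells. Compounds were transferred in DMSO 5 h after seeding; fluorescence was recorded at intervals up to 40 h.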
SMILES,Potency [1],Potency [2],Potency [3],outcome [4],Potency [5],Potency [6],Potency [7],Potency [8],Potency [9]
CCCCCCCCCCCCOCC1CO1 (stereo unspecified),inactive,inactive,inactive,inactive,inactive,inactive,inactive,inactive,inactive
OCC#CCO,inactive,inactive,inactive,inactive,inactive,–,inactive,inactive,inactive
OCCOCCOCCOCCO,inactive,inactive,inactive,inactive,inactive,–,inactive,inactive,inactive
CC1(C)O[C@@H]2C[C@H]3[C@@H]4C[C@H](F)C5=CC(=O)CC[C@]5(C)[C@H]4[C@@H](O)C[C@]3(C)[C@]2(C(=O)CO)O1,inactive,inactive,inactive,inactive,inactive,inactive,inactive,inactive,inactive
CC(=O)Nc1ccc(C(=O)O)cc1,inactive,inactive,inactive,inactive,inactive,–,inactive,inactive,inactive
C=C(C)C(=O)OCCCCCCCCCCCC,inactive,inactive,inactive,inactive,inactive,inactive,inactive,inactive,inactive
Cc1ccc(C)c(C)c1,inactive,inactive,inactive,inactive,inactive,–,inactive,inactive,inactive
CC(C)(C)C1CCC(O)CC1 (stereo unspecified),inactive,inactive,inactive,inactive,inactive,–,inactive,inactive,inactive
OC[C@@H](O)[C@@H](O)[C@H](O)[C@@H](O)CO,inactive,inactive,inactive,inactive,inactive,inactive,inactive,inactive,inactive
Oc1ccc(OCc2ccccc2)cc1,inactive,inactive,22.1 µM (active) and inactive,inactive,inactive,–,inactive,1.07 µM (active) and inactive,inactive
CCCCCCOC(C)=O,inactive,inactive and 27.5 µM (active),inactive,inactive,inactive,inactive,inactive,inactive,inactive
Cc1ccc(C(=O)O)o1,inactive,inactive,inactive,inactive,inactive,–,inactive,inactive,inactive
